Cruzain Triton: cruzain (T. cruzi) inhibition with detergent; P25779; purified cruzain, Z-FR-AMC fluorescence, 0.01% Triton; Potency, µM, for inactives: max response, negative = inhibition, hits mostly inhibitors; actives 0.43% (n = 200,000);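 also: plate controls were neutral wells for no effect and buffer without enzyme for full effect; nearly all actives have a fitted effect of over 40% in size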
Target sequence (P25779 123-467 limits assumed): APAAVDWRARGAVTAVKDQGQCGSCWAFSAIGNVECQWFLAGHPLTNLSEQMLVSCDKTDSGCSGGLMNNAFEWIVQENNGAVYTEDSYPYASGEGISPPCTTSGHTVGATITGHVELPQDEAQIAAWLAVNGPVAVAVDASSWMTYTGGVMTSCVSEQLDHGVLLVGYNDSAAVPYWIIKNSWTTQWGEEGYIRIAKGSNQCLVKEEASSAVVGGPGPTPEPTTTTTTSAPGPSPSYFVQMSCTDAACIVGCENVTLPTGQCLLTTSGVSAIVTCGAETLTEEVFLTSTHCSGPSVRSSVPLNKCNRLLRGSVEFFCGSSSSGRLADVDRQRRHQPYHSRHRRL
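Cruzain (1.5 nM) preincubated 15 min at RT with compound in 100 mM sodium acetate pH 5.5, 5 mM DTT, 0.01% Triton X-100. Reaction started with 2 uM Z-FR-AMC; AMC fluorescence (ex 360/em 450 nm) change over 60 s gave rate.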
Cruzain noTriton: cruzain (T. cruzi) inhibition without detergent; P25779; purified cruzain, Z-FR-AMC fluorescence, no detergent; Potency, µM, for the others: max response, negative = inhibition, most hits filed as inhibitors; actives 2.3% (n = 200,000); AID 1476;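 also: plate controls were enzyme without inhibitor for no effect and buffer without enzyme for full effect; nearly all actives have a fitted effect of over 40% in size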
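Purified cruzain at 1.5 nM, pre-incubated 15 min with compound at room temperature in 100 mM sodium acetate pH 5.5, 5 mM DTT, 0.00005% Triton X-100. Reaction started with 2 uM Z-FR-AMC; AMC fluorescence increase over 60 s gives rate.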
An asterisk follows results filed as active; ? = inconclusive; ! = a repeat was not active. Rows were chosen to be rich in hits. Some 2.6% of all compounds tested hit in one or more screens of this group. Calls follow the shape of the dose curve; as a rule, active = well fitted curve in the direction sought with a large enough effect; inconclusive = small, poorly fitted or top-dose-only effect, or another doubt; inactive = no such curve, though single readings can be large; an effect the other way counts as inactive or inconclusive. Potency is read from the fitted curve at half-maximal effect.

SMILES | Cruzain Triton | Cruzain noTriton
C[C@H](NC(=O)c1ccccc1Cl)C(=O)OC(C(=O)Nc1cc(C(F)(F)F)ccc1Cl)c1ccccc1 (stereo not given in full) | ? | -30%
Cn1c(SCC(=O)Nc2ccccc2)nnc1-c1ccccc1 | -1% | -2%
CCOC(=O)[C@@H]1[C@@H]2c3ccccc3-c3ccccc3[C@H]2C[C@H]1O | 0% | -7%
O=C(Nc1cccc(F)c1)N1CCCC2(CCN(S(=O)(=O)c3ccccc3)CC2)C1 | -3% | -2%
Fc1ccccc1OCc1nc(-c2ccc(-n3cccc3)cc2)no1 | -4% | -15%
COc1ccc(-n2c(SCc3nc(-c4ccc(C)cc4)no3)nnc2-c2ccccc2)cc1 | -6% | ?
COc1cccc(CNC(=O)C(=O)Nc2c3c(nn2-c2ccccc2)CSC3)c1 | 0% | ?
CC1=C(CC[C@H](C)CO)O[C@@H]2C[C@@H]3[C@H]4CC[C@H]5C[C@@H](O)CC[C@]5(C)[C@@H]4CC(=O)[C@@]3(C)[C@@H]12 | 2% | -5%
CCOc1ccc2c(c1)sc(N)[n+]2Cc1cc(C)cc2cccnc12 | -10% | 1%
CCC(=O)N1c2ccc(S(=O)(=O)CCC(=O)N3CCN(c4ccc(F)cc4)CC3)cc2CC1C (stereo not given) | -3% | 3%
Cc1cc2ccc(OC(=O)c3ccc(N=C(N)N)cc3)cc2oc1=O | 4% | 5%
CCCCOC(C)=O | -2% | 0%
O=c1c(-c2ccc(Cl)cc2)nc2cnc(N3CCNCC3)nc2n1Cc1ccc(F)cc1 | 0% | 5%
Cc1ccc(NS(=O)(=O)c2cc([N+](=O)[O-])ccc2NNC(=S)Nc2cccc(Cl)c2)c(C)c1 | 20µM* | -22%
CC1CCc2c(sc(NC(=O)CSc3ncnc4c3cnn4-c3ccccc3Cl)c2C#N)C1 (stereo not given) | 5% | 10µM*
Cc1ccccc1Nc1nc(-c2sc(NC(=O)c3cccc(Cl)c3)nc2C)cs1 | 2% | 6.3µM*
CCOc1ccc(NC(=O)COC(=O)c2ccc3c(c2)C(=O)N(CCc2ccccc2)C3=O)cc1 | -3% | ?
COc1ccc2nc(NC(=O)c3cc(C)oc3C)sc2c1 | -4% | -25%
CCC(C)NC(=O)c1sc2nc(C)c(C(=O)Nc3ccc(C)cc3C)c(-c3ccc(Br)cc3)c2c1N (stereo not given) | 1% | 0%
CCc1ccc(-n2cc(-c3ccc([N+](=O)[O-])cc3)[nH]c2=S)cc1 | -5% | 25µM*
O=c1cc2nc(-c3cccs3)nc(SCCOc3ccc(Cl)cc3)n2[nH]1 | 4% | -3%
O=C(Nc1nnc(SCc2cccc3ccccc23)s1)C1COc2ccccc2O1 (stereo not given) | -3% | 25µM*
O=C(NC1CCCC1)c1ccc(CSc2nc3ccncc3n2Cc2ccccc2F)cc1 | -7% | 3%
O=C(CSc1nc2ccccc2s1)Nc1ccc2c(c1)oc1ccccc12 | -2% | 16µM*
CCN(CC)C(=O)C1=C(C)Nc2nc3ccccc3n2C1c1ccc(Cl)cc1 (stereo not given) | -4% | 1%
SMILES | Cruzain Triton | Cruzain noTriton
CCCCSc1nc2c(cnn2-c2ccc(C)c(C)c2)c(=O)[nH]1 | 2% | 20µM*
CCC[C@H]1C[C@H](C(=O)N[C@@H]([C@H]2O[C@@H](SC)[C@@H](O)[C@@H](O)[C@@H]2O)[C@H](C)Cl)N(C)C1 | -3% | 5%
COc1cccc(CNC(=O)CCc2c(C)nc3c4c(C)cc(C)nc4nn3c2C)c1 | -2% | 10%
Oc1ccc2ccccc2c1/C=N/Nc1ccccc1 | -6% | -7%
O=C(CSc1ccc2ccccc2n1)Nc1nsc(-c2ccc(Cl)cc2)n1 | 0% | 32µM*!
COc1ccc(Cl)cc1NC(=O)Cn1nnc2sc3c(c2c1=O)CCC(C(C)(C)C)C3 (stereo not given) | 0% | 6%
O=C(Nc1nc(-c2ccc(S(=O)(=O)N3CCCC3)cc2)cs1)C1COc2ccccc2O1 (stereo not given) | 2% | 10µM*
COc1ccc(-c2c/c(=N\c3nc(-c4ccccc4)c(C)s3)c3ccccc3o2)cc1O | -4% | 10µM*
COc1ccc(-c2nc3cnc(N4CCOCC4)nc3n(-c3ccc(OC)cc3)c2=O)cc1 | -13% | ?
COc1cc([N+](=O)[O-])ccc1NC(=O)CC1SC(=Nc2ccc(F)cc2)N(CCC2=CCCCC2)C1=O (stereo not given) | -4% | 10µM*
CC1CCN(S(=O)(=O)c2ccc(NC(=O)Cn3nnc(-c4ccccc4)n3)cc2)CC1 | 1% | ?
O=Nc1c(O)[nH]c2ccccc12.[Cu].[O-]/N=C1/C(=[OH+])Nc2ccccc21 | 0% | 6%
O=C1CCCc2nn(-c3ccccc3)c(-c3ccncc3)c21 | 3% | 16%
CCOC(=O)c1c(-c2ccccc2)oc2ccc(OCc3cccc(Br)c3)cc12 | -6% | 10µM*
COc1ccccc1CNC(=O)c1cc2cccc3c2n1CCS3 | -8% | 25µM*
COc1ccc(-c2nnc(SC(C)C(=O)Nc3c(C)n(C)n(-c4ccccc4)c3=O)o2)cc1 (stereo not given) | 0% | -4%
Cc1sc2nc(COC(=O)c3ccc(N4CCCC4)c([N+](=O)[O-])c3)[nH]c(=O)c2c1C | -7% | ?
CC(C)c1ccc(NC(=O)C2CCCN2S(=O)(=O)c2ccc3nc(-c4ccccc4)[nH]c3c2)cc1 (stereo not given) | -5% | -6%
CC(=O)Nc1c2c(nn1-c1ccc(C)cc1C)CSC2 | -2% | 2%
O=C(Cn1c2ccccc2c(=O)c2cc([N+](=O)[O-])ccc21)Nc1ccccc1Cl | -26% | ?
CN(C)c1ccc(NS(=O)(=O)c2cc(Cl)ccc2Cl)cc1 | -9% | -11%
CCOc1ccc(Br)cc1S(=O)(=O)Nc1ccc(C(=O)OCC(=O)N(C)c2ccccc2)cc1 | -7% | -16%
O=C(Nc1ccc(Cn2cccn2)cc1)c1ccc(COc2ccc(Br)cc2)cc1 | 2% | 13µM*
CCCCn1c(CCNC(=O)c2cccs2)nc2ccccc21 | -16% | 10µM*
O=C(Nc1ncc(Cc2cc(Cl)ccc2Cl)s1)c1ccc([N+](=O)[O-])cc1 | 4% | 13µM*
SMILES | Cruzain Triton | Cruzain noTriton
CCOC(=O)c1cc2c(=O)n3ccccc3nc2n(CCCOC)c1=NC(=O)c1c(-c2c(F)cccc2Cl)noc1C | -1% | -1%
CCn1c(C(=O)N2CCC(C(=O)N3CCN(c4ccc(OC)cc4)CC3)CC2)cc2sccc21 | -6% | ?
COc1ccc(NC(=O)c2c(C)oc3ccc(O)c(CN4CCCCCC4)c23)cc1Cl | -7% | ?
CC(=O)[O-].CC(=O)[O-].O.O.[Cd+2] | 6% | -20%
O=C(CSc1nnnn1-c1ccccc1)Nc1ncc(Cc2ccccc2Cl)s1 | -1% | 11%
COc1ccc([C@H]2[C@H](C(=O)C(C)(C)C)N3N=Cc4ccccc4C3C23C(=O)OC(C)(C)OC3=O)cc1 (stereo not given in full) | -2% | 0%
CCOC(=O)C1=c2s/c(=C\c3cccnc3)c(=O)n2C(N)=C(C(=O)OC)C1c1cccnc1 (stereo not given) | -8% | 14%
CCOc1ccc(S(=O)(=O)c2c(C(=O)c3ccc(C)c(C)c3)cnc3ccccc23)cc1 | -3% | 20µM*
O=[N+]([O-])c1cc2c(cc1/C=N/Nc1nc(N3CCCC3)nc(N3CCCC3)n1)OCO2 | -12% | 14%
CN1[C@H](Cc2ccccc2)C=C[C@]1(C)C(=O)NCC1CC1 | -5% | 1%
COC(=O)CSc1nnc([C@H](Cc2ccccc2)NC(=O)OC(C)(C)C)o1 | 0% | 4%
